According to PubChem BioAssay (NCI):
The panel holds about 83,000 compounds, 20% with a hit somewhere; the sample as a whole holds those more often.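 In brief: 96-well plates, 48 h treatment, single concentration, percent growth endpoint.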 Values without a mark were called inactive. Activity calls are given as the source filed them. How the source made its calls: active means growth percent below 10; inactive means the rest.

Key:
Test in all cases: NCI-60 one-dose screen, 48 h (100 = growth as untreated, 0 = no growth, -100 = all killed)
Conditions in all cases: 10 µM
[1] = tested on: HCT-15 colon
[2] = tested on: HT29 colon
[3] = tested on: SNB-75 CNS
[4] = tested on: SNB-19 CNS
[5] = tested on: U251 CNS
[6] = tested on: PC-3 prostate
[7] = tested on: SK-MEL-5 melanoma
[8] = tested on: UACC-62 melanoma
[9] = tested on: LOX IMVI melanoma
[10] = tested on: SK-MEL-28 melanoma
[11] = tested on: SK-MEL-2 melanoma
[12] = tested on: SN12C renal
[13] = tested on: UO-31 renal
[14] = tested on: TK-10 renal
[15] = tested on: ACHN renal
[16] = tested on: CAKI-1 renal
[17] = tested on: A498 renal
[18] = tested on: CCRF-CEM leukemia
[19] = tested on: MOLT-4 leukemia

SMILES | growth [1] | growth [2] | growth [3] | growth [4] | growth [5] | growth [6] | growth [7] | growth [8] | growth [9] | growth [10] | growth [11] | growth [12] | growth [13] | growth [14] | growth [15] | growth [16] | growth [17] | growth [18] | growth [19]
COc1ccc(-c2nc(-c3nc4ccc(OC)cc4[nH]3)c3ccccn23)cc1 | 59.7% | 58.6% | 57% | 85.5% | 61.6% | 35% | 59% | 79% | 71.1% | 98.1% | 71.3% | 71.4% | 25.5% | 79.3% | 64.2% | 64% | 55.5% | 33.8% | 45.5%
Nc1ccccc1NC(=O)CCCCCCC(=O)Nc1ccc2c(c1)/C(=C/c1ccc[nH]1)C(=O)N2 | 89.8% | 48.2% | -2.9% (active) | 49.8% | 20.5% | 29% | 55.1% | 25.8% | 43.9% | 42.7% | -1.9% (active) | 17.4% | 29.1% | 48.1% | 77% | 49.8% | -0.734% (active) | 5.46% (active) | 9.11% (active)
N=C(N)c1ccc(-c2ccc(-c3ccccc3)s2)s1 | -36.4% (active) | -70.1% (active) | -6.07% (active) | 10% | -74.6% (active) | -26% (active) | 14.5% | -84.9% (active) | -69.2% (active) | -95.9% (active) | -77.7% (active) | -74.9% (active) | -74.1% (active) | -61.7% (active) | -82.6% (active) | -59.4% (active) | 32.1% | -49.4% (active) | -55.9% (active)
CCN1CCN(c2nc(NNC(=O)c3cccc(OC)c3)nc(N3CCN(C(c4ccccc4)c4ccccc4)CC3)n2)CC1 | 15.4% | 9.36% (active) | 61.9% | 78.1% | 41.8% | 41.9% | 53.5% | 73.5% | 7.34% (active) | 63.2% | 75% | 61% | 27.5% | 79.7% | 56.1% | 42.2% | 75.3% | 48.9% | 23.8%
CCCCC(=O)N(c1ccc(Nc2c3ccccc3nc3cc([N+](=O)[O-])ccc23)cc1)S(C)(=O)=O | 76.3% | 79% | 66.1% | 69.5% | 64.2% | 52% | 69% | 75.8% | 52.5% | 105% | 109% | 69.3% | 36.7% | 95.8% | 43.1% | 59.9% | 78.8% | 33.2% | 22.8%
CCn1nc(-c2ccc(C(=O)OC)cc2)nc2c(=O)n(C)c(=O)nc1-2 | 64.1% | 70.7% | -44% (active) | 56.8% | 41.5% | 57.3% | 87% | 50.5% | 55.5% | 77.7% | 96.6% | 76.6% | 49.9% | 85.7% | -53.4% (active) | 63.7% | 108% | 83.9% | 101%
COc1cc(C2C=C(c3ccc(Cl)c(Cl)c3)N=C3SC(C)=CN32)cc(OC)c1OC (stereo not drawn) | 64.8% | 53.1% | 81.7% | 79.5% | 51.2% | 59.2% | 83.9% | 85.8% | 41.3% | 102% | 83.4% | 92.3% | 55.2% | 94.7% | 90.3% | 67.3% | 74% | 36.7% | 46.2%
C[C@]12CC[C@H]3[C@@H](CCC4=CC(=O)CC[C@@]43C)[C@@H]1CC[C@@H]2c1csc(N)n1 | 46.5% | 56.6% | 92.5% | 71.5% | 56.9% | 19.3% | 9.04% (active) | 41.8% | 59.3% | 82.8% | 62.9% | 71.8% | 44% | 87.3% | 77.2% | 47.3% | 84.3% | 42.1% | 27.7%
Cc1ccc([P+](Cc2ccc([N+](=O)[O-])cc2)(c2ccc(C)cc2)c2ccc(C)cc2)cc1 | 96.7% | 23.1% | 30.9% | 57.6% | 39.6% | 38.7% | -12.4% (active) | -0.637% (active) | 32.4% | 28.4% | -21.6% (active) | 67.6% | 70.5% | 49.1% | 97.5% | 94.7% | 65.6% | 24.5% | 52.4%
Nc1ncncc1-c1ccc(F)cc1 | 103% | 113% | 85.3% | 106% | 103% | 103% | 104% | 107% | 98.7% | 115% | 132% | 107% | 103% | 116% | 108% | 98.5% | 95.2% | 109% | 98.4%
CC(=O)OCC(COC(C)=O)(COC(C)=O)COC(C)=O | 102% | 102% | 105% | 104% | 103% | 102% | 93% | 103% | 98.1% | 121% | 101% | 108% | 84.7% | 108% | 110% | 103% | 73.4% | 103% | 93.5%
CCCCC(CC#N)(CCC)CCC | 99% | 99% | 80.6% | 106% | 102% | 99.2% | 106% | 118% | 92.1% | 99.6% | 102% | 106% | 90.6% | 92.7% | 102% | 90.3% | 103% | 94.7% | 97.5%
COc1cc2ccnc(C=O)c2cc1OC | 27.9% | 20.9% | 76.7% | 88.3% | 91% | 90.7% | 60.6% | 74% | 41.8% | 79.5% | 83.2% | 77.8% | 13.8% | 50.4% | 51.2% | 47.5% | 111% | -3.23% (active) | 29.7%
CC(=O)N(O)c1ccc(/C=C/c2ccccc2)cc1 | 62.7% | 47% | 16% | 32.3% | 14.1% | 36.1% | 73.7% | 32.2% | 25.9% | 75.4% | 92.7% | 26.5% | -30.8% (active) | 4.86% (active) | -18.1% (active) | 0.955% (active) | -78.8% (active) | 26.5% | 41.8%
Oc1cc(O)c(Br)cc1Br | 101% | 98.1% | 95.7% | 102% | 99.7% | 87.9% | 97.7% | 101% | 94% | 111% | 96.6% | 101% | 85.2% | 94.3% | 103% | 95.9% | 96.7% | 95.4% | 93.1%
Cc1cc(C)c(/C=C2\C(=O)Nc3ccc(NC(=O)CCCCCCC(=O)NO)cc32)[nH]1 | 86% | 11.4% | -1.02% (active) | 31.2% | 4% (active) | 5.9% (active) | 6.38% (active) | -12.3% (active) | 7.92% (active) | 24% | -5.24% (active) | 44% | 66% | 10.6% | 58.5% | 68.7% | -9.05% (active) | 23.9% | 13.2%
COc1ccc(-c2nsc3c2NC(=O)CC3c2ccc(Cl)cc2)cc1 (stereo not drawn) | 86.3% | 89.8% | 91.2% | 95.9% | 93.3% | 82% | 81.8% | 73.4% | 90.4% | 103% | 77.2% | 83.8% | 62.8% | 83.9% | 82.7% | 80.2% | 83.3% | 74.4% | 66.9%
